TMEM16A inh: TMEM16A chloride channel inhibitors, primary screen, cell-based, HTS; HEK293 TMEM16A/YFP iodide influx fluorescence, ionomycin; normalized B-score (activity score, 25-100; higher = stronger inhibition) at 10 µM; Anoctamin-1 (Mus musculus), Q8BHY3; hit rate 1.2% among 310,000; AID 588511, 2011;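 active = ratio plate-corrected score three or more library SD toward inhibition, starting fluorescence score within five deviations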;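 note: score derived from kinetic fluorescence span divided by baseline fluorescence per well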
ANO1 activ: TMEM16A chloride channel activators or potentiators, primary screen, cell-based, HTS | Anoctamin-1 (Mus musculus), Q8BHY3 | HEK293 TMEM16A/YFP-H148Q/I152L, iodide quench fluorescence; active compounds read low | B-score at 10 µM | hit rate 0.3% among 340,000 | AID 623877, 2012;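 active = fluorescence-ratio B-score plate-corrected deviation score at least 3 library SD below zero, with starting fluorescence score within 5 deviations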;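 note: channel opened by trigger with iodide after compound preincubation; score built on the fluorescence ratio of max minus min over baseline; more negative score means more quench and so TMEM16A activation or potentiation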
CHT PAM: CHT positive allosteric modulators, primary screen, cell-based, membrane potential dye, choline EC20 | High affinity choline transporter 1 (Homo sapiens), Q9GZV3 | CHT-expressing cells; active compounds read high; LV-AA mutant CHT in HEK293 cells | B-score at 10 µM | hit rate 0.49% among 310,000 | AID 488977, 2010;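 active = initial fluorescence not abnormally high and integrated response B-score, plate-corrected, over 3 SD above library mean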
Target sequence (Q9GZV3 whole entry, looked up): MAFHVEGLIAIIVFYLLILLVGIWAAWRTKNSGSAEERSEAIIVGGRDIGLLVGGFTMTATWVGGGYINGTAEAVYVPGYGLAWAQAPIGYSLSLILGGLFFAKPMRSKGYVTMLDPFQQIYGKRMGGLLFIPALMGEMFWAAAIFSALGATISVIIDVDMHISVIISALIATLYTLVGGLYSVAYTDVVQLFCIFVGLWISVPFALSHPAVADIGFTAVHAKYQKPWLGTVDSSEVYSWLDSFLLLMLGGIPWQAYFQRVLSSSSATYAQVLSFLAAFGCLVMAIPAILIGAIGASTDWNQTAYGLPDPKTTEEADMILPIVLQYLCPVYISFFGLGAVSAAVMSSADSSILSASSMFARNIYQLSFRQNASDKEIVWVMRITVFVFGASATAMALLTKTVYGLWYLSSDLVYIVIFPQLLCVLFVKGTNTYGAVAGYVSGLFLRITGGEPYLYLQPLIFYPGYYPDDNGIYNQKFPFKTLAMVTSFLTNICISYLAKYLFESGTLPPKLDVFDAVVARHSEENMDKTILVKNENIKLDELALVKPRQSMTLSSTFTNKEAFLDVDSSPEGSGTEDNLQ
CHT block: inhibitors of human choline transporter CHT; AID 488975, 2010; CHT-expressing cells, membrane potential dye, choline response; active compounds read low; B-score at 10 µM; High affinity choline transporter 1 (Homo sapiens), Q9GZV3; hit rate 0.86% among 310,000;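 active = B-score over 3 SD under the library average, and starting fluorescence ratio not unusually high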;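 note: choline stimulus applied at its EC90 after an EC20 pre-addition; B-score computed on integrated fluorescence ratio after choline addition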
TMEM16A reconf: TMEM16A chloride channel inhibitors, confirmation, cell-based, re-confirmation; HEK293 TMEM16A/YFP-H148Q, iodide quench fluorescence; ionomycin added to raise cell calcium; hit rate 39% among 2,300; shares compounds with TMEM16A inh; inhibition, % at 10 µM;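 active = mean duplicate percent inhibition, scaled so buffer wells are 0 and the reference blocker 100, over three buffer SD above buffer mean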
HEK293 Ca mobil: calcium mobilization in TMEM16A/YFP HEK293 cells, confirmation, counter-screen for TMEM16A inhibitor project. shares compounds with TMEM16A inh. Fluo4 calcium mobilization. calcium response (% of ionomycin), % at 10 µM. hit rate 2% among 2,300. AID 652231, 2013;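 active = duplicate-averaged calcium signal over 20% of the ionomycin maximum, relative to buffer baseline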;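 note: each well's signal is peak minus trough fluorescence divided by its pre-addition baseline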
YFP-HEK293 quench: iodide YFP quench changes in parental YFP-HEK293, counter-screen for TMEM16A inhibitor project, cell-based | shares compounds with TMEM16A inh | YFP ratio F(max-min)/F0 at 10 µM | AID 652233, 2013 | ionomycin | 2,300 tested, under 10 active;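 active = yellow fluorescent protein signal ratio exceeding the buffer control mean by over 5 SD of those controls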;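 note: ratio is mean of duplicate wells from kinetic YFP trace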
ClC-1 rat inh: ClC-1 chloride channel inhibition, selectivity assay for TMEM16A inhibitor project, cell-based, voltage-dependent ClC-1 | shares compounds with TMEM16A inh | CHO ClC-1-YFP, iodide influx fluorescence quench; iodide control reads 0, buffer control 100 | ratio percent, % at 10 µM | 2,300 tested, under 10 active | AID 652236, 2013;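 active = duplicate-mean ratio percent above the mean of iodide-only control wells, which defines zero, plus 5 of their SD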;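 note: higher percent means stronger block of ClC-1 iodide influx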
A number is an active result; i = inactive; nt = not tested or not shown. Rows were chosen to be rich in hits. Some 2.4% of all compounds tested hit in one or more screens of this group.

SMILES | TMEM16A inh | ANO1 activ | CHT PAM | CHT block | TMEM16A reconf | HEK293 Ca mobil | YFP-HEK293 quench | ClC-1 rat inh
CCOc1ccc(N(C)S(=O)(=O)c2cc(-c3cc(C)no3)ccc2C)cc1 | 100 | i | i | i | 31.0% | i | i | i
CC(C)(C)NS(=O)(=O)c1ccc(NC(=O)Cc2ccccc2[N+](=O)[O-])cc1 | i | i | i | i | nt | nt | nt | nt
COc1ccc(CNC(=O)CNC(=O)c2ccc(Br)o2)cc1OC | i | i | i | i | nt | nt | nt | nt
CCCCn1c(SCC(=O)N2CCCC2)nnc1-c1ccccc1 | 100 | i | i | i | i | i | i | i
CSc1cccc(NC(=O)COC(=O)C2(c3ccccc3)CC2)c1 | nt | i | nt | nt | nt | nt | nt | nt
O=C(Nc1ccccc1)Nc1ccc(Cl)c(S(=O)(=O)N2CCOCC2)c1 | 100 | i | i | i | 28.5% | i | i | i
Cc1c2cnn(CC(=O)NCCN3CCOCC3)c(=O)c2c(C)n1Cc1ccc(F)cc1 | i | i | i | i | nt | nt | nt | nt
C=CCSc1nnc(-c2nnc(SCC=C)n2CC)n1CC | i | i | i | i | nt | nt | nt | nt
Fc1ccc(-[n+]2nc(Nc3ccccc3)sc2-c2c3ccccc3cc3ccccc23)cc1 | i | i | i | i | nt | nt | nt | nt
Cc1cc(C)n(CC(=O)c2ccccc2)c(=O)c1C#N | 100 | i | i | i | i | i | i | i
C=CCn1c(SCC(=O)c2c(N)n(C3CC3)c(=O)[nH]c2=O)nnc1-c1ccc(OC)cc1 | nt | i | nt | nt | nt | nt | nt | nt
Nc1nc(C(c2ccccc2)c2ccccc2)cs1 | i | i | i | i | nt | nt | nt | nt
O=C(OCc1ccc(Cl)cc1)c1ccccc1C(=O)c1ccccc1 | 100 | i | i | i | i | i | i | i
CCOC(=O)c1c(C)[nH]c(C(=O)OC/C(O)=C(\C#N)c2nc3ccccc3[nH]2)c1C | 100 | -7.46 | i | i | i | i | i | i
O=C(O)c1c(NC(=O)c2cccc3ccccc23)sc2c1CCC2 | 100 | i | i | i | 24.0% | i | i | i
N#CC1=C(N)OC2=C(CCc3ccccc32)C1c1ccccc1 (configuration not stated) | 100 | i | i | i | 52% | i | i | i
CNC[C@@H](CC1CCCCC1)NC[C@H](CC(C)C)NCCc1cccc(C(F)(F)F)c1 | 25 | i | i | i | i | i | i | i
COc1ccc(OCC(Cn2cnc3ccccc32)OC(C)=O)cc1 (configuration not stated) | i | i | i | i | nt | nt | nt | nt
COc1ccc(-c2c(C(F)(F)F)[nH]n3c(=O)cc(-c4ccccc4)nc23)cc1 | 100 | i | i | i | 49% | i | i | i
O=C(Nc1ccncc1)c1ccc(Cl)c(S(=O)(=O)N2CCCCC2)c1 | 25 | i | i | i | i | i | i | i
O=C(CN(Cc1ccccc1F)S(=O)(=O)c1ccc(Cl)cc1)NCCC1=CCCCC1 | i | i | i | i | nt | nt | nt | nt
CCn1c(=S)sc2c(=O)[nH]c(SCC(=O)Nc3cc(OC)ccc3OC)nc21 | i | i | i | i | nt | nt | nt | nt
O=C(COC(=O)Cc1ccsc1)NCc1ccccc1 | i | i | i | i | nt | nt | nt | nt
CCOc1ccc(S(=O)(=O)N2CCOCC2)cc1NC(=O)CSCC(=O)Nc1cccc(C)c1 | i | i | i | i | nt | nt | nt | nt
CCOC(=O)c1ccccc1NS(=O)(=O)c1ccc(OCC)cc1 | 25 | i | i | i | i | i | i | i
SMILES | TMEM16A inh | ANO1 activ | CHT PAM | CHT block | TMEM16A reconf | HEK293 Ca mobil | YFP-HEK293 quench | ClC-1 rat inh
O=C(Cc1cccs1)Nc1ccc(S(=O)(=O)Nc2ncccn2)cc1 | 25 | i | i | i | i | i | i | i
CN1C(=O)C(C)(C)c2cc(S(=O)(=O)N3CCCCCC3)ccc21 | i | i | i | i | nt | nt | nt | nt
Cc1ccc(S(=O)(=O)N2CCC(C(=O)OC(C)C(=O)N(C)c3ccccc3)CC2)cc1C (configuration not stated) | nt | i | nt | nt | nt | nt | nt | nt
CCC(C)Sc1ccc([C@@H]2[C@H]3C(=O)N(CC)C(=O)[C@H]3[C@]3(C(=O)OC)CCCCN23)cc1 (some centres not stated) | i | i | i | i | 28% | i | i | i
O=C(NCc1cccnc1)c1ccc(-c2cc3ccccc3oc2=O)cc1 | i | i | i | i | nt | nt | nt | nt
Cc1cc(C)c(C#N)c(SCS(=O)Cc2ccc(Cl)cc2)n1 (configuration not stated) | i | i | i | i | nt | nt | nt | nt
CCOC(=O)CC1CCCCN1C(=O)CCCn1nnnc1CN1CCOCC1 (configuration not stated) | i | i | i | i | nt | nt | nt | nt
O=C(NCCn1cc(SCc2ccccc2)c2ccccc21)c1ccccc1F | 25 | i | i | i | i | i | i | i
Cc1cccc2cc3c(N)c(C(=O)Nc4ccc(N5CCOCC5)cc4)sc3nc12 | i | i | i | i | i | i | i | i
CN1C(=O)C(C)(C)c2cc(S(=O)(=O)N3CCN(c4ccccc4)CC3)ccc21 | 100 | i | i | i | i | i | i | i
Cc1cc(C(=O)NC2CCCc3c2cnn3-c2cccc(C)c2C)no1 (configuration not stated) | 25 | i | i | i | i | i | i | i
O=C(Nc1ccncc1)c1ccc(Cl)c(S(=O)(=O)N2CCc3ccccc32)c1 | 25 | i | i | i | 31.5% | i | i | i
CN1C(=O)C(O)(C2COC(C)(C)CC2=O)c2ccccc21 (configuration not stated) | i | i | i | i | nt | nt | nt | nt
CCC(C(=O)OCC(=O)Nc1cccc(C(C)=O)c1)c1ccccc1 (configuration not stated) | i | i | i | i | nt | nt | nt | nt
COc1ccc(/C=C2\SC(=S)N(NS(=O)(=O)c3ccc(C)cc3)C2=O)c(OC)c1 | 25 | i | i | i | 23.0% | i | i | i
CCN(CC)CCNC(=O)CNC(=O)c1nn(-c2ccc(OC)cc2)c(=O)c2ccccc12 | i | i | i | i | nt | nt | nt | nt
CC1Sc2ccc(S(=O)(=O)CCC(=O)NCc3ccc(Cl)cc3)cc2NC1=O (configuration not stated) | 25 | i | i | i | i | i | i | i
O=C(Cn1cc(CCO)nn1)N1CCNCC1 | i | i | i | i | nt | nt | nt | nt
Cc1ccc(-c2n[nH]c(=O)c3ccccc23)cc1S(=O)(=O)NCCO | i | i | i | i | nt | nt | nt | nt
CCN(C(=O)COC(=O)c1ccccc1Cc1ccccc1)C1CCS(=O)(=O)C1 (configuration not stated) | i | i | i | i | nt | nt | nt | nt
